System: TEK

SMILES | Kinases covered
Cl.O=C(Nc1ccc(Oc2ccc3[nH]c(NC(=O)c4ccccc4)nc3c2)cc1)Nc1cc(C(F)(F)F)ccc1F [GW709042A] | TEK
COC(=O)Nc1nc2ccc(Oc3ccc(NC(=O)Nc4cc(C(F)(F)F)ccc4F)cc3)cc2s1.Cl [GW693917A] | TEK
Cl.O=C(Nc1ccc(Oc2ccc3[nH]c(NC(=O)c4ccco4)nc3c2)cc1)Nc1cc(C(F)(F)F)ccc1F [GW683134A] | TEK
Nc1ncnc2occ(-c3ccc(NC(=O)Nc4cc(C(F)(F)F)ccc4F)cc3)c12 [GW770249X] | TEK

System: TYK2

SMILES | Kinases covered
CN(C)C/C=C/C(=O)Nc1ccc(C(=O)Nc2cccc(Nc3ncc(Cl)c(-c4c[nH]c5ccccc45)n3)c2)cc1 [THZ1] | TYK2
COc1ccc(-c2cc3c(N)ncnc3o2)cc1 [GW642138X] | TYK2
Nc1ncnc2[nH]c(-c3ccccc3)nc12 [AH5015] | TYK2

System: YSK4

SMILES | Kinases covered
CC(C)N1CC(=O)N(C)c2cnc(Nc3cccc(S(=O)(=O)CCN4CCOCC4)c3)nc21 [BI00009348] | YSK4
Cc1cc(NC(=O)c2cccc(NC(=O)/C=C/CN(C)C)c2)ccc1Nc1nccc(-c2cccnc2)n1 [JNK-IN-7] | YSK4
NC(=O)c1cccnc1COc1cc(-c2ccc(N3CCOCC3)nc2)cc2ncccc12 [BI01125081] | YSK4
CCCc1cc(N2CCCN(C)CC2)nc2sc3c(N)ncnc3c12 [BI00604564] | YSK4
COc1cc2c(cc1OC)C(=C(Nc1ccccc1)c1cccc(CN)c1)C(=O)N2 [BIBF0846CL] | YSK4
